The full data set covers some 8,800 targets. This sample favours those with a hit. About 0.5% of all pairs of compound and target were hits. Values without a mark were called inactive.
Columns and labels:
Assay in all cases: log2 fold change, soluble protein after heating vs DMSO (PISA); higher = thermal stabilisation; K562 lysate, 10 uM; active = over 0.2 and 3.5 SD of the protein, either way, in both replicates (recomputed)
erlotinib = compound: C#Cc1cccc(Nc2ncnc3cc(OCCOC)c(OCCOC)cc23)c1 [erlotinib]
How it was run: (§1)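 Dounce homogenisation of K562 pellets in PBS pH 7.4 with 1 mM MgCl2 produced a crude extract, used at 1 mg/mL protein. Exposure to 10 μM compound lasted 30 min, and aliquots were then heated for 3 min across 48°C-58°C, pooled and brought to 0.5% NP-40 at 4°C. The supernatant after 21,000xg for 90 min was quantified by TMTpro 16plex LC-MS/MS with channel sums equalised. Duplicate values are given as log-two fold change in thermal stability relative to solvent controls.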

[1] = compound: C/C(=N\NC(=O)C1=CC(=CC=C1)S(=O)(=O)N2CCOCC2)/C3=C(C=CC(=C3)Cl)O
How it was run: as §1

[2] = compound: C1=CC(=CC=C1C2=NC3=C(N2)C=C(C=C3)C(=O)N)OC4=CC=C(C=C4)Cl
How it was run: as §1

[3] = compound: C1=CC2=C(C=CC(=C2)/C=C\3/C(=O)NC(=NCC4=CC=CS4)S3)N=C1
How it was run: as §1

[4] = compound: C1=CC2=NC=CN=C2C=C1/C=C/3\C(=O)NC(=O)S3
How it was run: as §1

[5] = compound: C1=CC=C(C=C1)C2=NC(=C(N2)C3=CC=NC=C3)C4=CC(=C(C=C4)Cl)O
How it was run: as §1

[6] = compound: C1=CC=C2C(=C1)C3=NNC4=CC=CC(=C43)C2=O
How it was run: as §1

[7] = compound: C1CCN(C1)C(=O)NC2=CC=CC(=C2)NC3=NC=C(C(=N3)NCCC4=CN=CN4)Br
How it was run: as §1

[8] = compound: C1CN(CCC1(CC2=CC=C(C=C2)Cl)N)C3=NC=NC4=C3C=CN4
How it was run: as §1

IRAK-1-4 Inhibitor I = compound: C1COCCN1CCN2C3=CC=CC=C3N=C2NC(=O)C4=CC(=CC=C4)[N+](=O)[O-] [IRAK-1-4 Inhibitor I]
How it was run: as §1

UniProt Q15046, sequence (Q15046 whole entry, looked up): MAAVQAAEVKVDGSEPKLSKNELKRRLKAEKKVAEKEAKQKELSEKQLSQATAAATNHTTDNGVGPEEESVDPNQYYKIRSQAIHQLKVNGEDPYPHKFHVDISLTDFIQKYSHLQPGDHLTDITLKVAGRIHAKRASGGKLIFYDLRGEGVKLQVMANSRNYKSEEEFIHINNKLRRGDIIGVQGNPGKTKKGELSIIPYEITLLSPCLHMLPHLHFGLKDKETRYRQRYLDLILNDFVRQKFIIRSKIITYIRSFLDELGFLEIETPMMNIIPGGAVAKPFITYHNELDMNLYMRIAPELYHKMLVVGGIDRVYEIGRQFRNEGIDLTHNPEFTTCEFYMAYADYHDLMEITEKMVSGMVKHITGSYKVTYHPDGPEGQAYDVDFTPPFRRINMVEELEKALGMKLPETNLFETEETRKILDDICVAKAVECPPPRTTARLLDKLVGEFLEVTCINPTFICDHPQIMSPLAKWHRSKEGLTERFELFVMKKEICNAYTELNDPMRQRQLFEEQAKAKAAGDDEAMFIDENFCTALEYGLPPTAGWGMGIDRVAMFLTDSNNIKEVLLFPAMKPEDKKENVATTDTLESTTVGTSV
UniProt P49915, sequence (P49915 whole entry, looked up): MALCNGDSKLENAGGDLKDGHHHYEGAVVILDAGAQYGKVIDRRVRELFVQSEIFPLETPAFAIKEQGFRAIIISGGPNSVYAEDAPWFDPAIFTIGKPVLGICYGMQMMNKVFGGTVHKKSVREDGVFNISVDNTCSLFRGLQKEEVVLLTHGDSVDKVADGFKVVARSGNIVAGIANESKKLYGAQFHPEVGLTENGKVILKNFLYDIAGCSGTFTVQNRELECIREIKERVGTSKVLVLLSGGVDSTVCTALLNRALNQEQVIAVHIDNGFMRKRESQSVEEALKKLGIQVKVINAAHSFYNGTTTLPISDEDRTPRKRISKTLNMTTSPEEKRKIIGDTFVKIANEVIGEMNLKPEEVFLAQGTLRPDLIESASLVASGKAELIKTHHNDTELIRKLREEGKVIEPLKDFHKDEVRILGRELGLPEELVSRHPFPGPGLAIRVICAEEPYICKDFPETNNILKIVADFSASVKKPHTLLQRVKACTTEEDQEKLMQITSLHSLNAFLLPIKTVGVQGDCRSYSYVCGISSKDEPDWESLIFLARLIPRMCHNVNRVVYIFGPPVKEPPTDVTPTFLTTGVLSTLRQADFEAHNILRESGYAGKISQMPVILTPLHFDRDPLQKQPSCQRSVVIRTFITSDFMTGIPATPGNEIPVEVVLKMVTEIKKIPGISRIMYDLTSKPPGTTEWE
UniProt P52655, sequence (P52655 whole entry, looked up): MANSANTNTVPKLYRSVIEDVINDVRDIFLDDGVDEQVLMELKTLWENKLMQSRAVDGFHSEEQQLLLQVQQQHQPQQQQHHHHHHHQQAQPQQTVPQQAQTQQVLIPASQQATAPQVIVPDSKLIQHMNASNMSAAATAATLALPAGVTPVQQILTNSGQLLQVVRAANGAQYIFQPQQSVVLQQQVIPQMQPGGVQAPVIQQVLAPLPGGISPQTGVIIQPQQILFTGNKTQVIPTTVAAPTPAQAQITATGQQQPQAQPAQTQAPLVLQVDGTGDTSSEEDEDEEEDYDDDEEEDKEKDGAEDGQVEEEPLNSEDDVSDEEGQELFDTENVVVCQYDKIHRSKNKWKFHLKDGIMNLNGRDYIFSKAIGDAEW
UniProt Q7Z4H7, sequence (Q7Z4H7 whole entry, looked up): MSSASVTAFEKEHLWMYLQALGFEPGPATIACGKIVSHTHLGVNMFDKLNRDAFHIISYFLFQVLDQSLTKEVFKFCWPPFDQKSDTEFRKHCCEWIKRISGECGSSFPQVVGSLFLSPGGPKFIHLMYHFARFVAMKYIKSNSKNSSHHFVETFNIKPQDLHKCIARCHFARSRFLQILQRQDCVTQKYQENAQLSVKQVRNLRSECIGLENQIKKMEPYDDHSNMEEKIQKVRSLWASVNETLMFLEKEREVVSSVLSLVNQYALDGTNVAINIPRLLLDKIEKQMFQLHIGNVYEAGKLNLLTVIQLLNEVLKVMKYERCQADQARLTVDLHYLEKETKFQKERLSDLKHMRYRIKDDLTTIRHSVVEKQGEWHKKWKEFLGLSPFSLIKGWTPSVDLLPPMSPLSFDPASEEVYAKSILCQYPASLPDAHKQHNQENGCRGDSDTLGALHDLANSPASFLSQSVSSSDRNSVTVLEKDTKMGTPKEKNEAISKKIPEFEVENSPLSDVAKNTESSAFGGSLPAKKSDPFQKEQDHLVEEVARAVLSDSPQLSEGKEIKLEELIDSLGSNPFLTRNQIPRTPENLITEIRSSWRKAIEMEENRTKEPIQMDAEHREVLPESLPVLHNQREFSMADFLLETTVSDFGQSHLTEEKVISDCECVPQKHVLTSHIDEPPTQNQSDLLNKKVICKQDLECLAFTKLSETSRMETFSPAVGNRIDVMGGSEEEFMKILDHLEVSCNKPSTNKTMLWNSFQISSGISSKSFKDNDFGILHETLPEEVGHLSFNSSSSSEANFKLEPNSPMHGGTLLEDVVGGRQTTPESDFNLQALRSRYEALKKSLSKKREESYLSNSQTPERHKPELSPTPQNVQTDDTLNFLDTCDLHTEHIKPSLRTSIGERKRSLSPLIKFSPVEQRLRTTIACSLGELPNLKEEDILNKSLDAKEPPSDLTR
UniProt P17096, sequence (P17096 whole entry, looked up): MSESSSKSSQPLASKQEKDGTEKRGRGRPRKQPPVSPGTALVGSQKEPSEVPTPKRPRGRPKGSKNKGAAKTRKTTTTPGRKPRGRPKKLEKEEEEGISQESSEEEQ
UniProt Q5T447, sequence (Q5T447 whole entry, looked up): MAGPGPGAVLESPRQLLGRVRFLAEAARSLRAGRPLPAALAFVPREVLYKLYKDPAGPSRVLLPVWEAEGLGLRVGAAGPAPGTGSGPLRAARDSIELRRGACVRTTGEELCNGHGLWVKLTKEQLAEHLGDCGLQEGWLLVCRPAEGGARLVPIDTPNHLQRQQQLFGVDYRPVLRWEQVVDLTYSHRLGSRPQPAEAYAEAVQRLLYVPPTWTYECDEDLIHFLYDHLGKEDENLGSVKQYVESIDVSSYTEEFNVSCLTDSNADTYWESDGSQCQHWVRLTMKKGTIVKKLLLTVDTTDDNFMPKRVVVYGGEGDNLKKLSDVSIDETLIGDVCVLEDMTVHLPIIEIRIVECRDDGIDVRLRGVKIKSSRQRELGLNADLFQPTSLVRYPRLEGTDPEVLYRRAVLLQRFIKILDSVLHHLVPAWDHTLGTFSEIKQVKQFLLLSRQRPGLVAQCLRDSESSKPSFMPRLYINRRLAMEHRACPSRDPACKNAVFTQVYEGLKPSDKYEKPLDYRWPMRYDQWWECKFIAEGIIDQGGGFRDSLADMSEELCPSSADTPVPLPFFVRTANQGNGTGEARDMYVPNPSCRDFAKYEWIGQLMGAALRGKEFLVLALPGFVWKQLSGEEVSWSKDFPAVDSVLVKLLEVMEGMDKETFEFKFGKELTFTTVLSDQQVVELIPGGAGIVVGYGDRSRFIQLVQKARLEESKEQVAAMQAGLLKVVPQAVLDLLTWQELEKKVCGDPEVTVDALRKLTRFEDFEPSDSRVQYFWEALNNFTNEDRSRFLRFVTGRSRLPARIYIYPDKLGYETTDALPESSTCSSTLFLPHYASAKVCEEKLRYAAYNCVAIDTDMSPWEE
UniProt Q49A26, sequence (Q49A26 whole entry, looked up): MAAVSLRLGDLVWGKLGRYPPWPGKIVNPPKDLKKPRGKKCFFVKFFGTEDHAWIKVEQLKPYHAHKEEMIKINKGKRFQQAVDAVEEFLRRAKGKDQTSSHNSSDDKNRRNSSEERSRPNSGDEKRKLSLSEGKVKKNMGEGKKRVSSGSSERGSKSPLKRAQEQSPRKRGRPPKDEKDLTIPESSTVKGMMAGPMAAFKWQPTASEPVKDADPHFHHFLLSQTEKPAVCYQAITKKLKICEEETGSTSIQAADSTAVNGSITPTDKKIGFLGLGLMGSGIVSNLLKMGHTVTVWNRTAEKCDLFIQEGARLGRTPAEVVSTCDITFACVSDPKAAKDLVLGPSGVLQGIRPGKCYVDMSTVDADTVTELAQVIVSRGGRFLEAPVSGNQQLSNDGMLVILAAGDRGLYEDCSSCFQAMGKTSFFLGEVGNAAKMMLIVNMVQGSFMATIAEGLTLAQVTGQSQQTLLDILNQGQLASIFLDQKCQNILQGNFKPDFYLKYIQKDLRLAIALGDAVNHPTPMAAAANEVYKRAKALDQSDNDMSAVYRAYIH
UniProt A6NDN3, sequence (A6NDN3 whole entry, looked up): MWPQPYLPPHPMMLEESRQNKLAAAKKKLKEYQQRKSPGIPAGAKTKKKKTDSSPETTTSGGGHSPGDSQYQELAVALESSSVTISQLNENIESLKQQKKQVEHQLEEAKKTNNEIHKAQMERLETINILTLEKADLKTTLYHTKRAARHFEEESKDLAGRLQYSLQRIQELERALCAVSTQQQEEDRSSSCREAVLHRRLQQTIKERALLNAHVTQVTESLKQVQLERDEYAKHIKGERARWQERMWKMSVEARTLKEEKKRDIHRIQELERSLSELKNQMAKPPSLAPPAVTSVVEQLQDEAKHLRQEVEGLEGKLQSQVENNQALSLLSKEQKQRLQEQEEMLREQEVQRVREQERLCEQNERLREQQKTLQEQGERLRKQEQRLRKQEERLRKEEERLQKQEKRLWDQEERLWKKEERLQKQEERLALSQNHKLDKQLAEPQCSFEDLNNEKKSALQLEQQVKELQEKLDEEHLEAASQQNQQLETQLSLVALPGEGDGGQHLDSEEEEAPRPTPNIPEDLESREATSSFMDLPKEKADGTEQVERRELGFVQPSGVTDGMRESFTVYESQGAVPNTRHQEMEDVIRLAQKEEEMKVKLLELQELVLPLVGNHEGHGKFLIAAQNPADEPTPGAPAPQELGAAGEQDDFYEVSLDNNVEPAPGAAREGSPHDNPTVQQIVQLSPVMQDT
UniProt Q01628, sequence (Q01628 whole entry, looked up): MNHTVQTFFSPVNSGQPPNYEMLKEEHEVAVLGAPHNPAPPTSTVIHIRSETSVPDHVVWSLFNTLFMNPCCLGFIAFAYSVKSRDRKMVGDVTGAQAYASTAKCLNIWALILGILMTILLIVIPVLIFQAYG

Target	log2 fold change (erlotinib)	log2 fold change [1]	log2 fold change [2]	log2 fold change [3]	log2 fold change [4]	log2 fold change [5]	log2 fold change [6]	log2 fold change [7]	log2 fold change [8]	log2 fold change (IRAK-1-4 Inhibitor I)
INF2 (UniProt Q27J81)	0.004	-0.014	-0.027	0.069	0.004	-0.024	-0.019	0.031	0.056	-0.011
KARS1 (UniProt Q15046)	-0.015	0.002	-0.04	-0.016	-0.005	0.004	-0.021	-0.006	-0.021	-0.017
IFITM3 (UniProt Q01628)	-0.136	-0.11	0.062	0.004	-0.094	-0.122	0.084	-0.095	-0.069	-0.026
H2AFY (UniProt O75367)	0.02	-0.026	0.049	0.069	0.013	0.069	0.081	-0.051	-0.113	0.02
HAUS6 (UniProt Q7Z4H7)	0.031	0.102	-0.038	-0.035	-0.008	0.019	0.024	-0.015	0.039	0.017
INTS3 (UniProt Q68E01)	0.015	0.035	0.021	-0.002	-0.008	-0.043	-0.005	0.026	-0.083	0.016
GMPS (UniProt P49915)	0.014	-0.025	0.004	0.029	-0.013	-0.007	-0.009	-0.003	0.017	-0.004
HMGA1 (UniProt P17096)	-0.037	-0.053	-0.001	-0.026	-0.053	-0.007	0.026	0.036	0.013	-0.022
GNE isoform 2 (UniProt Q9Y223)	0.035	-0.067	-0.042	-0.032	0.011	0.064	-0.031	-0.024	0.023	-0.042
IARS2 (UniProt Q9NSE4)	-0.025	0.014	0.026	0.005	0.013	-0.007	-0.043	-0.01	0.054	0.016
HAUS4 (UniProt Q9H6D7)	0.012	-0.029	-0.036	0.064	-0.003	0.015	-0.015	-0.025	-0.007	-0.016
HMGCS1 (UniProt Q01581)	-0.003	-0.035	0.006	-0.001	-0.005	0.014	0.004	0.003	0.012	-0.009
HADHA (UniProt P40939)	-0.08	0.042	0.387 (active)	0.014	-0.087	-0.003	0.026	-0.067	0.04	0.031
HNRNPLL (UniProt Q8WVV9)	0.007	0	0.011	0.009	-0.017	-0.019	-0.035	0.006	-0.009	-0.026
HAUS5 (UniProt O94927)	0.046	0.021	-0.071	-0.015	-0.045	-0.009	0.113	0.031	-0.017	0.033
IFNGR1 (UniProt P15260)	0.06	-0.064	0.07	-0.134	-0.127	-0.021	-0.264	-0.075	0.073	0.107
IRF2BPL (UniProt Q9H1B7)	0.024	0.102	0.037	0.022	-0.034	0.002	-0.008	-0.002	0.027	-0.027

Target	log2 fold change (erlotinib)	log2 fold change [1]	log2 fold change [2]	log2 fold change [3]	log2 fold change [4]	log2 fold change [5]	log2 fold change [6]	log2 fold change [7]	log2 fold change [8]	log2 fold change (IRAK-1-4 Inhibitor I)
HEATR3 (UniProt Q7Z4Q2)	0.002	0.029	-0.064	-0.015	0.02	-0.022	-0.052	-0.002	0.006	-0.001
HK1 isoform 2 (UniProt P19367)	-0.027	-0.006	0.009	0.006	0.007	0.007	-0.006	0.001	0.014	-0.002
GTF2A1 (UniProt P52655)	0.031	-0.008	0.015	0.026	-0.01	-0.038	-0.061	-0.04	-0.01	0.033
GPR108 (UniProt Q9NPR9)	0.035	0.022	0	0.066	0.015	0.056	-0.028	-0.015	0.03	-0.026
IMPDH2 (UniProt P12268)	0.001	-0.009	-0.018	-0.018	-0.013	-0.028	-0.003	0.019	-0.003	0.011
IRAK4 (UniProt Q9NWZ3)	-0.03	-0.071	-0.037	-0.019	0.037	0.015	0.223	0.3 (active)	-0.037	0.006
GSTM2 (UniProt P28161)	-0.083	0.041	-0.038	-0.007	0.079	-0.008	-0.012	-0.021	-0.054	0.037
GRK2 (UniProt P25098)	0.023	0.028	0.015	0.115	-0.005	-0.025	-0.098	-0.026	0.536 (active)	-0.002
GTF3C5 isoform 3 (UniProt Q9Y5Q8)	-0.002	-0.042	-0.01	0.007	-0.024	-0.019	-0.03	0.072	0.019	-0.015
HDGFL2 isoform 2 (UniProt Q7Z4V5)	-0.008	-0.028	0.032	-0.008	-0.03	0.027	0.01	0	0.021	0
GTF3C3 (UniProt Q9Y5Q9)	0.016	0.013	-0.013	0.025	0	-0.005	-0.065	0	0.031	-0.001
HAUS8 (UniProt Q9BT25)	0.007	-0.007	0.007	0.016	-0.06	-0.029	0.142	0.001	0.062	0.015
HECTD4 (UniProt J3KPF0)	0.076	-0.002	0.035	-0.125	-0.02	0.024	-0.055	-0.027	0.01	-0.009
HACE1 (UniProt Q8IYU2)	0.033	0.083	0.106	-0.019	0.017	-0.189	-0.174	-0.069	0.055	0.032
GLYR1 (UniProt Q49A26)	0.025	0.061	-0.018	0.021	0.041	0.029	-0.01	0.11	0.035	0.006
GOLGA6B (UniProt A6NDN3)	0.092	-0.061	-0.082	0.033	0.08	-0.013	-0.054	0.011	0.032	-0.022
HECTD3 (UniProt Q5T447)	0.027	0	-0.005	0.008	0.022	0.018	-0.008	-0.028	-0.026	0.008
